High-throughput results: PubChem, National Center for Advancing Translational Sciences (NCATS)
Most compounds without a hit are left out; they make up all but 9.3% or so of the library.
ELG1 genotox – inducers of genotoxicity in HEK293T ELG1-luciferase cells; Potency, µM (doses to about 46 µM), for the others: top-dose activity change, positive = activation, most hits filed as activators; AID 504466; HEK293T ELG1-luciferase reporter, luminescence, 16 h; actives 1.3% (n = 330,000); also: % of control where 0% means no effect; nearly all actives have a fitted effect of over 60% in size
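Screening used a luciferase reporter fused to human ELG1 in HEK293T cells. Luminescence was read on a CCD plate imager after 16 hr exposure and 30 min ONE-Glo incubation.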
SMN2 splice enh – enhancers of SMN2 splice variant expression; HEK293 SMN2-luciferase splicing reporter, luminescence, 30-36 h; Potency, µM (series often up to 46.1 µM), without a hit: at the top dose activity change, positive = activation, most hits filed as activators; actives 2.8% (n = 210,000); AID 1458; also: % of control where 0% means no effect; nearly all actives have a fitted effect of over 55% in size
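HEK293 cells carry an SMN2 minigene-luciferase reporter in which exon 7 inclusion puts luciferase in frame. Cells were seeded at 2000 cells/well, attached for 10-12 hours, then exposed to compounds for 30-36 hours at 37C before ONE-Glo luminescence.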
ELG1 DNA repair – ELG1-dependent DNA repair inhibition; HEK293T ELG1-luciferase reporter, luminescence, 16 h; DNA damage induced by 5-fluorouridine; Potency, µM (doses to about 46.1 µM), for inactives: at the top dose activity change, negative = inhibition, most hits filed as inhibitors; actives 2.3% (n = 330,000); also: % is scaled to controls: 0 for no effect and ±100 for the full control effect; nearly all actives have a fitted effect of over 55% in size
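Cells (2,000 per well) received 5-fluorouridine plus test compound or DMSO and were incubated 16 hr at 37 °C, 5% CO2. Luciferase activity was read by luminescence 30 min after ONE-Glo addition; signal suppression marked inhibition of damage-induced ELG1 function.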
NPC1 prom act – NPC1 promoter activation | AID 485313 | actives 2.4% (n = 320,000) | Huh7 NPC1 promoter luciferase reporter, 24 h | Potency, µM (titrated, usually from 9.22 µM), for inactives: at the highest dose activation, usual class: activators; also: % of control where 0% means no effect; nearly all actives have a fitted effect of over 60% in size
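Cells: Huh7 expressing luciferase under the NPC1 promoter, 1500/well. Seeded 2 h, compound added, incubated 24 h at 37 °C. Luciferase reagent, 10 min ambient, then luminescence.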
Rab9 promoter act – Rab9 promoter activation | Potency, µM (series often up to 9.22 µM), inactives show at the highest dose activation, negative = inhibition, hits mostly activators | Huh7 Rab9 promoter-luciferase reporter, luminescence, 24 h | actives 2.8% (n = 320,000); also: % of control where 0% means no effect; nearly all actives have a fitted effect of over 60% in size
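Luminescence from Amplite-detected luciferase (10 minutes, ambient) reports Rab9 promoter activation. Before that, stable Rab9-luciferase Huh7 cells (1500/well, reduced-serum OP-MEM I plus 10% FBS) were exposed to compound for 24 hours at 37C.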
FLuc counter – inhibits or activates purified firefly luciferase, miR-21 counter-screen | purified FLuc, Km substrates, luminescence inhibition | actives 6.9% (n = 360,000) | P08659 | Potency, µM (doses to about 57.5 µM), for inactives: at the top dose activity change, negative = inhibition, most hits filed as inhibitors;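 also: plate controls were vehicle for no effect and reference inhibitor for full effect; nearly all actives have a fitted effect of over 55% in size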
Target sequence (P08659 whole entry, looked up): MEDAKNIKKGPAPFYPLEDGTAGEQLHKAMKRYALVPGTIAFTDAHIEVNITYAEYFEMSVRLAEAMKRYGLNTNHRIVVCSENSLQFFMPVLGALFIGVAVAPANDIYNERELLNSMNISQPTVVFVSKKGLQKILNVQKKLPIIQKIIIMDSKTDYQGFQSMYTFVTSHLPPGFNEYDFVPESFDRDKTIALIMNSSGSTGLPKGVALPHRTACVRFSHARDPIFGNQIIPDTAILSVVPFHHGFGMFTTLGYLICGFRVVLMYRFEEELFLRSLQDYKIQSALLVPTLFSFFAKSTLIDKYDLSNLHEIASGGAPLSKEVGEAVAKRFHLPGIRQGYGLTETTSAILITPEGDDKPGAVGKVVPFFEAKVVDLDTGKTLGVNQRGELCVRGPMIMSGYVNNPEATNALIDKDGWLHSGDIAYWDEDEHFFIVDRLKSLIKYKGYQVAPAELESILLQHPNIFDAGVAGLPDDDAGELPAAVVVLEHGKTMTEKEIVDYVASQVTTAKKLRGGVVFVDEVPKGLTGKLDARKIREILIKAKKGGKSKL
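Purified P. pyralis luciferase (10nM final) with 10uM D-luciferin and 10uM ATP (Km levels) in 50mM Tris acetate pH 7.5, 10mM Mg acetate, 0.01% Tween-20, 0.05% BSA; qHTS 6-point titration, ~60 µM downward; luminescence read.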
Starred values were filed as active, the others as inactive; u = inconclusive; x = no result given. Calls follow the shape of the dose curve; as a rule, active = well fitted curve in the direction sought with a large enough effect; inconclusive = small, poorly fitted or top-dose-only effect, or another doubt; inactive = no such curve, though single readings can be large; an effect the other way counts as inactive or inconclusive. Potency is read from the fitted curve at half-maximal effect.

SMILES	ELG1 genotox	SMN2 splice enh	ELG1 DNA repair	NPC1 prom act	Rab9 promoter act	FLuc counter
CC1CCN(c2ccc(NC(=O)c3cccnc3)cc2)CC1	11.4%	28.2µM*	u	u	u	12µM*
COc1cccc(-c2c(NC(=O)c3ccco3)oc3ccc(Cl)cc3c2=O)c1	-0.6%	x	4.6%	-0.9%	-0.6%	-5.2%
CC(NC(=O)COC(=O)CNC(=O)c1ccccc1Cl)C1CC2CCC1C2 (stereo not given)	5.8%	x	-1.8%	-1.7%	-4.8%	x
O=C(Nc1ccc2c(c1)CN(Cc1ccc(CO)o1)CC2)c1ccc(C(F)(F)F)cc1	17.3%	x	19.9%	2.2%	-6.7%	10.7µM*
CCOC(=O)c1cc2c(nc1N)CC(C)(CC)OC2 (stereo not given)	13µM*	u	u	u	3.16µM*	u
COc1cc(S(=O)(=O)NCC2CCCO2)c(OC)cc1Cl (stereo not given)	3.4%	2.4%	-5.7%	2.8%	-3.7%	-2.5%
O=C(Nc1cccc([N+](=O)[O-])c1)c1ccn[nH]1	-5.0%	16.0%	u	u	u	-19.3%
Cc1cc(SCC(=O)c2cccs2)n2nc(C)c(-c3ccccc3)c2n1	-1.7%	-5.6%	u	-1.1%	1.0%	u
CCOC(=O)C1CCCCN1C(=O)CCc1c(C)nc2cc(-c3ccccc3)nn2c1C (stereo not given)	-12.7%	-49.2%	u	9.2%	-3.0%	15.1µM*
Cc1c(C(=O)Nc2cccc3cccnc23)oc2ccccc12	17.6%	3.2%	u	25.9%	u	-18.4%
Clc1ccc(SCc2nc3ccccc3[nH]2)cc1	-2.8%	11.2%	u	u	u	9.53µM*
COc1ccccc1-c1nnc(NC(=O)C(C)SC2=NCCS2)s1 (stereo not given)	1.1%	-21.6%	u	0.2%	-10.0%	u
Cc1ccc(NC(=O)COC(=O)c2cccnc2Cl)cc1S(=O)(=O)N1CCCCC1	-0.1%	0.2%	-15.8%	-14.8%	-5.5%	-1.2%
Cc1cc(NC(=O)CC2CCCC2)ccc1Br	u	x	u	-29.7%	u	19µM*
O=S(=O)(c1cccc(Cl)c1)n1c(/C=C/c2ccccc2Cl)nc2ccccc21	x	x	x	x	x	0.0953µM*
CCn1cnc2cc(NCc3ccc(Br)cc3)ccc21	u	x	u	3.55µM*	0.708µM*	13.5µM*
COC(=O)c1sc(Nc2ccccc2)nc1C	u	23.6%	u	u	u	19µM*
S=C(NCc1ccccc1)Nc1ccc(Cl)cc1	-5.2%	x	-4.5%	0.5%	-2.8%	u
CCOC(=O)Cc1csc(NC(=O)CCc2ccc(S(=O)(=O)N3CCOCC3)cc2)n1	-23.4%	-20.0%	11.6µM*	2.1%	11.6%	1.2%
O=C(NCc1ccccc1)C(c1ccncc1)N(C(=O)c1csnn1)C1CC1 (stereo not given)	0.5%	-6.7%	17.8%	-1.5%	0.2%	4.2%
S=c1[nH]nc(-c2cccs2)n1/N=C/c1cn(-c2ccccc2)nc1-c1ccccc1	1.1%	x	u	12.1%	5.1%	3.38µM*
Cc1ccc(N=Nc2c(C)[nH]n(-c3ccccc3)c2=O)c(C)c1	14.1%	x	7.4%	-5.9%	-4.0%	-2.1%
Cc1ccc(NS(=O)(=O)c2cc(-c3cc(C)no3)ccc2C(C)C)nc1	7.7%	x	-1.3%	-1.8%	13.3%	0.9%
NC(=S)Cc1ccc(Cl)cc1Cl	0.4%	x	-4.4%	-2.1%	-12.4%	5.0%
COc1cccc(CNC(=O)C(C)n2nc(C)n3c(cc4occc43)c2=O)c1 (stereo not given)	0.3%	x	2.3%	-5.3%	-0.1%	3.0%
SMILES	ELG1 genotox	SMN2 splice enh	ELG1 DNA repair	NPC1 prom act	Rab9 promoter act	FLuc counter
CCN(CC)c1ccc2c(C)c(-c3ccc(N)cc3)c(=O)oc2c1	5.9%	u	16.0%	22.9%	24.4%	23.9µM*
CC(C)C(=O)Nc1cccc(C(=O)Nc2nnc(C(C)C)s2)c1	u	11.2µM*	u	2.82µM*	1.41µM*	u
Cc1sc(NC(=S)NC(=O)c2ccco2)c(C#N)c1C	u	x	u	0.2%	u	2.69µM*
COc1ccc(NC(=O)c2cc(-c3ccccc3OC)on2)cc1	u	u	u	-3.2%	0.2%	9.53µM*
O=C(N/N=C/c1cccs1)c1ccc2c(c1)OCO2	9.2µM*	12.6µM*	u	2.51µM*	1.26µM*	2.69µM*
O=C(N/N=C/c1cccc(NC(=O)c2ccc(Cl)cc2)c1)c1cccc(O)c1	-2.9%	x	-16.5%	1.26µM*	2.82µM*	1.9µM*
C/C(Cl)=C\Cn1c(Nc2ccc(C)cc2)nc2c1c(=O)n(C)c(=O)n2C	-14.1%	26.2%	5.17µM*	-0.5%	-0.8%	6.8%
O=C1CSC(=S)N1/N=C/C=C/c1ccccc1	-2.2%	1.0%	7.3%	-0.2%	-0.7%	u
O=C(CCCc1cccs1)Nc1nc(-c2ccc(F)cc2)cs1	1.7%	-43.7%	18.8%	-4.6%	-2.9%	-0.4%
COc1ccc(C(=O)/C=C2/C(=O)Nc3ccccc32)cc1OC	6.6%	x	7.2%	-0.9%	-0.8%	-13.7%
CCCCN(C)S(=O)(=O)c1ccc(C(=O)Nc2nnc(C3=COCCO3)o2)cc1	-13.2%	-40.2%	14.6µM*	-1.7%	0.6%	u
C=CCn1c(NCc2c[nH]c3ccccc23)nc2ccccc21	1.5%	29.3%	u	17.1%	17.2%	23.9µM*
C(=N\n1cnnc1)/c1ccc(-c2ccccc2)cc1	2.7%	-13.7%	0.2%	2.6%	2.0%	u
CCOC(=O)c1ccc(NC(=O)CSc2nc(N3CCOCC3)nc(N3CCOCC3)n2)cc1	u	x	u	-6.4%	3.5%	3.7%
CCCn1c(=O)c2c(nc3n2CCCN3Cc2ccccc2)n(C)c1=O	-5.7%	x	-5.4%	1.5%	-3.3%	0.2%
O=C(Nc1nnc(CC2=CCCCC2)s1)c1cccs1	14.6µM*	14.1µM*	u	u	u	u
COc1ccc(-c2cn3c(C)c(C(=O)NCCN4CCOCC4)sc3n2)cc1	2.5%	-6.0%	1.8%	-4.1%	0.0%	u
O=c1cc(N2CCc3ccccc32)[nH]c(=O)n1-c1ccccc1	1.2%	1.2%	6.4%	-2.0%	-0.1%	1.4%
COC(=O)Cc1ccc(NC(=S)N2CCCC(C)C2)cc1 (stereo not given)	u	u	u	24.3%	u	1.51µM*
